Screens: PubChem BioAssay, National Center for Advancing Translational Sciences (NCATS)
Shown are actives, neighbours in structure and some others; about 7% of the full set was active somewhere.
PI5P4K alpha inh: blocks human PI5P4K alpha kinase activity; PI5P4Kalpha enzyme, ADP-Glo luminescence, 60 min; hits give low values; P48426; actives 1.2% (n = 330,000); max response, %; active = max response of -50% or lower; inconclusive = between -30% and -50%; inactive = -30% or higher; note: value at the top dose of about 77 µM
Target sequence (P48426 whole entry, looked up): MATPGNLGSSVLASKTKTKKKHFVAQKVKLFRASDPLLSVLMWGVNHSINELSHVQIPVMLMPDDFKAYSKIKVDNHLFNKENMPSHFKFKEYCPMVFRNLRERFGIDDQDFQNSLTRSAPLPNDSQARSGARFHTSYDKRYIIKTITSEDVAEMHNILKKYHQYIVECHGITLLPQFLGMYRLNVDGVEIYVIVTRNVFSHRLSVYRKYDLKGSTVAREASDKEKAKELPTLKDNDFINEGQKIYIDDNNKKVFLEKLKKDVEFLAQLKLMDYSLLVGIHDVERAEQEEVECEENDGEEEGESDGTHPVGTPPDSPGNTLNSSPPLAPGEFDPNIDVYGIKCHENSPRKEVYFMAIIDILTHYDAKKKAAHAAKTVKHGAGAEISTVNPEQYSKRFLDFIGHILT
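Reactions run in 0.038 M HEPES pH 7.4, 0.28 mM EGTA, 0.1% CHAPS and 5% DMSO, with PI5P4Kalpha, substrate, compound and 5 microM ATP final, one hour at room temperature. Readout is ADP-Glo luminescence.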
JMJD2A Tudor: blocks the human JMJD2A Tudor domain. O75164. AlphaScreen JMJD2A-Tudor / H3K4me3 peptide binding. Potency, µM (series often up to 114 µM), hits mostly inhibitors. actives 4.4% (n = 390,000). AID 504339; note: nearly all actives have a fitted effect of over 50% in size
BAZ2B inh: BAZ2B (human) inhibition; Potency, µM (top dose mostly 114 µM), actives largely listed as inhibitors; AlphaScreen BAZ2B-H3K14Ac peptide displacement; Q9UIF8; actives 4.4% (n = 360,000); AID 504333; note: nearly all actives have a fitted effect of over 60% in size
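AlphaScreen displacement: compounds (up to 110uM) incubated 30 min at room temperature with a preformed 50 nM BAZ2B/50 nM biotinylated H3K14Ac peptide complex in PBS pH 7.4 with Tween-20. Donor and acceptor beads at 10 ug/mL final added, 20 min light-protected before reading.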
PLK1 PBD block: PLK1 (human) polo-box domain binding inhibition. P53350. Plk1 PBD binding of FITC phosphopeptide, fluorescence polarization. Potency, µM, actives largely listed as inhibitors. actives 2.8% (n = 360,000); note: series mostly up to about 57 µM; nearly all actives have a fitted effect of over 65% in size
KAT2A inh: blocks human GCN5L2 histone acetyltransferase; Q92830; Potency, µM (series often up to 58.9 µM), hits mostly inhibitors; AID 504327; actives 0.21% (n = 390,000); GCN5L2 HAT assay, ThioGlo1 CoA-SH fluorescence
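Fluorescence readout, Ex340nm/Em540nm: ThioGlo1 (50uM final) reacts with free CoA thiol released as 20nM GCN5L2 acetylates H3(1-25) peptide (75uM) using acetyl-CoA (70uM). Compound and enzyme sat 15 min beforehand; 20 min room-temperature reaction.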
HP1b chromo inh: blocks HP1-beta chromodomain binding to methylated histone tails | actives 0.56% (n = 390,000) | AlphaScreen HP1-beta / biotin-H3K9me3 peptide binding | Potency, µM (top dose mostly 114 µM), usual class: inhibitors | P83916; note: nearly all actives have a fitted effect of over 70% in size
Target sequence (P83916 whole entry, looked up): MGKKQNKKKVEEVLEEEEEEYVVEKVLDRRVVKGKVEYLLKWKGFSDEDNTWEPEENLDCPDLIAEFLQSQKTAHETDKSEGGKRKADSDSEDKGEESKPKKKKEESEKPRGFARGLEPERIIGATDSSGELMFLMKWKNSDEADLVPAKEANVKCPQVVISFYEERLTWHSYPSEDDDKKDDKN
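AlphaScreen: HP1-beta (50 nM) preformed 30 min with biotin-H3(1-18)K9me3 peptide (50 nM) in PBS pH 7.4, 0.01% Tween-20. Compound added for 30 min at RT, then streptavidin donor/nickel chelate acceptor beads (10 ug/mL) for 30 min.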
A number is an active result; 0 = inactive; ? = inconclusive; - = not tested or not shown; [ ] = dose if it differs, or a comment. Unless noted, calls come from the whole dose curve; as a rule, active = well fitted curve in the direction sought with a large enough effect; inconclusive = small, poorly fitted or top-dose-only effect, or another doubt; inactive = no such curve, though single readings can be large; an effect the other way counts as inactive or inconclusive.

SMILES	PI5P4K alpha inh	JMJD2A Tudor	BAZ2B inh	PLK1 PBD block	KAT2A inh	HP1b chromo inh
COc1cccc(C=C(C#N)C(=O)c2ccccc2)c1	0	-	-	2.12µM	-	-
CCC(=O)Nc1nnc(-c2ccccn2)o1	0	5.62µM	28.2µM	0	0	0
COc1ccc(S(=O)(=O)N(C)C)cc1NC(=O)COC(=O)C1CC1	0	0	-	0	0	0
COc1ccc(NC(=O)N(C)C[C@H]2OCc3cnnn3CCCC(=O)N([C@H](C)CO)C[C@@H]2C)cc1	0	-	-	0	-	-
O=C(O)Cn1cc(/C=C2/SC(=O)N(CC(=O)N3CCCCCC3)C2=O)c2ccccc21	0	0	0	26.7µM	0	0
O=C(Nc1nc2ccc(S(=O)(=O)N3CCCC3)cc2s1)c1ccc(F)cc1	-	0	0	-	0	0
Cc1cccc(C)c1NC(=S)N(CCN1CCCCCC1)Cc1ccco1	0	0	0	0	0	0
CCOC(=O)c1c(C)[nH]c(C(=O)CC(=O)OC)c1C	0	0	0	0	0	0
COc1ccc(C2c3c(ncn(CCCO)c3=N)Oc3ccc4ccccc4c32)cc1OC (centres undefined)	0	0	?	0	0	0
CCN1CCN(c2ncc3c(n2)CCN(CC(C)C)C3)CC1	-	0	?	-	0	0
CCCCn1c(N)c(N(C)C(=O)C2CCCC2)c(=O)[nH]c1=O	0	0	0	0	0	0
CCOc1ccc(S(=O)(=O)NCC(c2ccc(N(C)C)cc2)N2CCc3ccccc32)cc1 (centres undefined)	-	13µM	6.3µM	-	0	?
COc1ccc(OC)c(C2C(C#N)=C(N)Oc3cc(C)[nH]c(=O)c32)c1 (centres undefined)	0	?	0	0	0	0
COc1ccc(OC)c(NC(=O)c2c(NCc3cccs3)sc3c2CCCC3)c1	-	39.8µM	35.5µM	-	0	0
C/C(=N/Nc1ccc([N+](=O)[O-])cc1)c1c[nH]c2ccccc12	0	?	40µM	0	0	?
CC1CN(C2CCN(S(=O)(=O)c3ccc(F)cc3)CC2)CC(C)O1 (centres undefined)	0	2.8µM	32µM	0	0	?
COc1ccccc1C(=O)Nc1ccnn1C1CCN(Cc2ccn[nH]2)CC1	0	0	0	0	0	0
COc1ccc(-c2onc(C)c2C)cc1S(=O)(=O)NCc1ccco1	-	0	0	-	0	0
C=CCn1c(SCC(=O)c2ccc(O)c(O)c2)nnc1-c1cccc(C)c1	0	?	50µM	0	0	0
O=C(CSc1nc2ccccc2c(=O)n1-c1ccccc1)NC(=O)CN1CCCC1=O	0	0	79µM	0	0	0
COc1ccc(CNC(=O)CNC(C)c2ccc(F)cc2)cc1 (centres undefined)	0	20µM	56.2µM	0	0	44.7µM
CC(=O)Nc1ccc(NC(=O)C(C)c2cccc(C(=O)c3ccccc3)c2)cc1 (centres undefined)	0	0	0	0	0	0
Cn1nnnc1Sc1ncnc2scc(-c3cccc(C#N)c3)c12	-	0	-	-	-	-
COc1cc(/C=N/N2CCCCC2)cc([N+](=O)[O-])c1O	0	?	45µM	0	0	0
CCN(CC(=O)NCc1cccs1)C(=O)c1ccc(NS(=O)(=O)c2ccc(C(C)=O)cc2)cc1	0	0	0	0	0	0
SMILES	PI5P4K alpha inh	JMJD2A Tudor	BAZ2B inh	PLK1 PBD block	KAT2A inh	HP1b chromo inh
CCC(CC)N1CCN(CC2CC=CCC2)CC1 (centres undefined)	0	1.8µM	-	0	0	?
Nc1c(C(=O)Nc2ccccc2)sc2nc3c(c(-c4ccco4)c12)CCCC3	0	0	0	0	0	0
O=C(CNC(=O)c1ccncc1)N/N=C/c1ccccn1	0	?	79µM	0	0	0
Cc1ccc(NS(=O)(=O)c2cc(NC(=O)c3ccc4c(c3)NC(=O)CS4)ccc2Cl)c(C)c1	?	0	0	5.97µM	0	?
CC(=O)Nc1ccc(C(=O)Nc2nc(-c3ccccn3)cs2)cc1	0	56µM	5.6µM	24µM	0	0
c1ccc(CSc2nnc(Cc3ccccc3)o2)cc1	0	79µM	0	?	0	0
NC(C(=O)O)C(c1ccccc1)C(F)F (centres undefined)	0	50µM	0	0	0	0
CCCn1c(C)cc(/C=C(\C#N)C(=O)O)c1C	0	0	0	0	0	0
CCCC1(c2ccccc2)NC(=O)N(C/C=C/Cl)C1=O (centres undefined)	0	?	0	27µM	0	0
O=C(CN1C(=O)/C(=C\C=C\c2ccccc2)SC1=S)Nc1ccc(F)cc1	0	0	0	0	0	0
COc1ccc(OC)c(/C=N/n2c(COc3ccccc3)n[nH]c2=S)c1	0	0	0	0	0	0
Cc1ccccc1NNC(=O)C(=O)NNc1ccccc1C	0	18µM	50µM	0	0	?
COc1cc(N)c2ncccc2c1Cl	0	0	-	0	-	0
CC1(C)OC(=O)N(CC(=O)Nc2ccccc2)C1(C)O (centres undefined)	0	0	0	27µM	0	0
COc1cc(/C=C2/SC(N)=NC2=O)ccc1Oc1ccc([N+](=O)[O-])cc1[N+](=O)[O-]	0	0	0	0	0	0
